From publication PMC5540273 (PLoS ONE, 2017)

How the values were obtained:
Conditions in all cases: concentration: 1 μM,replicates: in singlicate; n = 1
[1] = tested on: EPHA7
[2] = tested on: EPHA8
[3] = tested on: EPHB1
[4] = tested on: EPHB2
[5] = tested on: EPHB3
[6] = tested on: EPHB4
[7] = tested on: EPHB6
[8] = tested on: ERBB2
[9] = tested on: ERBB3
[10] = tested on: ERBB4
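Note: KINOMEscan kinase panel screen.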

Row | SMILES | %Inh [1] [%] | %Inh [2] [%] | %Inh [3] [%] | %Inh [4] [%] | %Inh [5] [%] | %Inh [6] [%] | %Inh [7] [%] | %Inh [8] [%] | %Inh [9] [%] | %Inh [10] [%]
1 | NC(=O)c1cc(-c2ccccc2)cc2c(C3CCNCC3)c[nH]c12 [GSK301362] | 20 | 23 | 26 | 29 | 15 | 1 | 16 | 16 | 0 | 9
2 | Cc1n[nH]c2ccc(-c3cc(OC[C@@H](N)Cc4ccccc4)cnc3-c3ccoc3)cc12.O=C(O)C(F)(F)F.O=C(O)C(F)(F)F [GSK507358] | 10 | 21 | 0 | 0 | 14 | 8 | 8 | 77 | 0 | 64
3 | Cl.Oc1cc(-c2nc(-c3ccccc3)[nH]c2-c2ccncc2)ccc1Cl [SB-386023] | 9 | 14 | 0 | 0 | 22 | 30 | 14 | 0 | 0 | 23
4 | C[C@@H]1CCN(C(=O)CC#N)C[C@@H]1N(C)c1ncnc2[nH]ccc12 | 21 | 10 | 0 | 0 | 0 | 0 | 10 | 0 | 0 | 15
5 | Cl.Cl.Nc1nc(-c2ccc3c(N)n[nH]c3c2)cc(N2CCCC(NC(=O)c3ccccc3)C2)n1 (stereo not drawn) [GSK2286775] | 11 | 16 | 27 | 10 | 11 | 3 | 26 | 0 | 0 | 33
6 | Cc1ccc(-n2nc(C(C)(C)C)cc2NC(=O)Nc2ccc(OCCN3CCOCC3)c3ccccc23)cc1 [GW839464] | 72 | 86 |  | 37 | 7 | 31 | 0 | 24 | 26 | 0
7 | C[C@@H](Oc1cc(-c2cnn(C3CCNCC3)c2)cnc1N)c1c(Cl)ccc(F)c1Cl |  | 54 | 68 |  | 16 | 52 | 99.6 | 7 | 0 | 0
8 | Cc1ccc2c(-c3ccncc3)c(-c3ccc(F)cc3)nn2c1.Cl [GW461484] | 7 | 15 | 0 | 0 | 5 | 0 | 27 | 21 | 0 | 3
9 | CC(C)Nc1cc(-c2ccc3c(N)n[nH]c3c2)nc(N)n1 [GSK2221681] | 12 | 18 | 0 | 0 | 0 | 0 | 0 | 8 | 0 | 0
10 | Nc1nc(Nc2ccccc2)cc(-c2ccc3c(N)n[nH]c3c2)n1 [GSK2225749] | 0 | 0 | 4 | 0 | 0 | 0 | 0 | 32 | 0 | 0
11 | C=CC(=O)Nc1cc2c(Nc3ccc(F)c(Cl)c3)ncnc2cc1OCCCN1CCOCC1 [GW781483] | 8 | 33 | 9 |  | 0 | 24 | 52 |  | 83 | 
12 | CN(C)CC(O)COc1ccc(Nc2nccc(-c3cnn4nc(N5CCOCC5)ccc34)n2)cc1 (stereo not drawn) [GW767488] | 9 | 0 | 9 | 0 | 0 | 95.4 | 73 | 5 | 40 | 33
13 | O=C(NCCNc1ccnc(NCc2ccc(F)cc2)n1)c1cc2ccccc2s1 [GSK1379944] | 12 | 34 | 6 | 80 | 27 | 16 | 18 | 13 | 0 | 0
14 | CNC(=O)c1ccccc1Sc1ccc2c(/C=C/c3ccccn3)n[nH]c2c1 | 0 | 0 | 0 | 0 | 0 | 0 | 80 | 22 | 1 | 6
15 | CC(C)N1C(=O)Cc2cc(Nc3ncc(C(F)(F)F)c(NCc4cccc(S(C)(=O)=O)c4)n3)ccc21 | 12 | 5 | 16 | 3 | 0 | 0 | 49 | 15 | 13 | 0
16 | Cc1cc(C(=O)Nc2ccc(Oc3ccc4nc(NC(=O)C5CC5)cn4n3)cc2)nn1-c1ccccc1 | 0 | 37 | 18 | 30 | 19 | 37 | 89 | 19 | 87 | 19
17 | C[C@H]1Oc2cc(cnc2N)-c2c(nn(C)c2C#N)CN(C)C(=O)c2ccc(F)cc21 | 35 | 2 | 27 | 30 | 2 | 35 | 82 | 28 | 0 | 0
18 | Cl.Cl.NC[C@H](Cc1ccc(C(F)(F)F)cc1)NC(=O)c1cc(Br)c(-c2ccnc3[nH]ccc23)s1 [GSK1487252] | 10 | 47 | 12 | 10 | 20 | 14 | 12 | 9 | 0 | 41
19 | COc1ccc(C[C@@H](CN)NC(=O)c2cc(Br)c(-c3ccnc4[nH]ccc34)s2)cc1.Cl.Cl [GSK1389063] | 12 | 59 | 19 | 1 | 31 | 32 | 35 | 25 | 0 | 38
20 | O=C(NCCCN1CCOC1=O)c1cnc(NCc2cc(Cl)ccc2Cl)nc1NC1CCCC1 | 2 | 4 | 8 | 12 | 24 | 16 | 19 | 46 | 0 | 9
21 | CCn1c(-c2nonc2N)nc2c(C#CC(C)(C)O)nc(OCCN)cc21.Cl.Cl [GSK902056] | 0 | 2 | 3 | 1 | 11 | 20 | 0 | 11 | 0 | 20
22 | CCN(CC)CCCCNc1ncc2cc(-c3c(Cl)cccc3Cl)c(NC(=O)NC(C)(C)C)nc2n1 | 0 | 99.9 | 99.9 | 93 | 26 | 92.6 | 98.9 | 35 | 68 | 38
23 | Cc1cc2cn[nH]c2cc1-c1cccc2c(N)c(C(N)=O)nnc12 | 19 | 11 | 15 | 0 | 0 | 0 | 64 | 14 | 30 | 87
24 | Cl.Cl.NC[C@H](CC1CCCCC1)NC(=O)c1cc(Br)c(-c2ccnc3[nH]ccc23)s1 [GSK1581427] | 14 | 52 | 17 | 0 | 5 | 10 | 10 | 1 | 0 | 22
25 | CCN(CC)CCOc1ccc(Nc2ncc3cc(-c4c(Cl)cccc4Cl)c(=O)n(C)c3n2)cc1 [SB-601273] | 11 | 99.6 | 99.8 | 100 | 99.9 | 100 | 98.9 | 92.8 | 99.4 | 82
26 | Cc1occc1-c1nc(N)c(OC[C@@H](N)Cc2c[nH]c3ccccc23)cc1-c1cc2c(C)n[nH]c2cn1 [GSK1660450] | 3 | 24 | 24 | 0 | 23 | 11 | 0 | 79 | 0 | 56
27 | CN(C)CCOc1ccc(-c2cc(-c3c[nH]nc3-c3ccccn3)ccn2)cc1 [GW835314] | 8 | 14 | 2 | 11 | 59 | 8 | 8 | 0 | 43 | 0
